According to PubChem BioAssay AID1159580 (chemical genetic matrix, 2015):
Where “and” joins values, the source holds several entries; their conditions need not be identical. Equal values may be shown once. Out of some 5,500 compounds screened, about 2,000 (36%) were called active. Another 18% or so got no clear call; they are omitted. No stated cut-off is given here; in the data, active means normalized growth mostly below about 0.91 (no sharp cut-off); inconclusive means no clear call, values can overlap the other calls; inactive means mostly above about 0.92. The list shows a part of the results. Some compounds were tested as several samples or in several runs, with calls that do not always agree.

Test: chemical genetic growth profiling, strain panel (AID 1159580);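 further: tested at 20 µM; growth read once vehicle control cultures reached saturation at 30 °C; 1 = growth at the plate median or of vehicle wells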
Settings: growth OD

SMILES: Cc1cc2c(C(C)C)c(O)c(O)c(C=O)c2c(O)c1-c1c(C)cc2c(C(C)C)c(O)c(O)c(C=O)c2c1O
- normalized growth (S. cerevisiae deletion strains, locus YNL067W, strain RPL9B, stronger effect = lower value): 0.773 (active) and 0.808 (active)
- normalized growth (S. cerevisiae deletion strains, locus YNL071W, strain lat1, stronger effect = lower value): 0.86 (active) and 0.835 (active)
- normalized growth (S. cerevisiae deletion strains, locus YNL128W, strain TEP1, stronger effect = lower value): 0.56 (active) and 0.883 (inactive)
- normalized growth (S. cerevisiae deletion strains, locus YNL153C, strain GIM3, stronger effect = lower value): 0.742 (active) and 0.767 (active)
- normalized growth (S. cerevisiae deletion strains, locus YNL183C, strain NPR1, stronger effect = lower value): 0.984 (inactive)
- normalized growth (S. cerevisiae deletion strains, locus YNL209W, strain ssb2, stronger effect = lower value): 0.527 (active) and 0.542 (active)
- normalized growth (S. cerevisiae deletion strains, locus YNL233W, strain BNI4, stronger effect = lower value): 0.796 (active) and 0.835 (active)
- normalized growth (S. cerevisiae deletion strains, locus YNL248C, strain rpa49, stronger effect = lower value): 0.892 (inactive) and 0.886 (active)
- normalized growth (S. cerevisiae deletion strains, locus YNL250W, strain rad50, stronger effect = lower value): 0.961 (inactive) and 0.957 (inactive)
- normalized growth (S. cerevisiae deletion strains, locus YNL271C, strain bni1, stronger effect = lower value): 0.969 (inactive) and 0.96 (inactive)
- normalized growth (S. cerevisiae deletion strains, locus YNL298W, strain CLA4, stronger effect = lower value): 0.959 (inactive) and 0.985 (inactive)
- normalized growth (S. cerevisiae deletion strains, locus YNL307C, strain MCK1, stronger effect = lower value): 0.804 (active) and 0.984 (inactive)
- normalized growth (S. cerevisiae deletion strains, locus YNL322C, strain KRE1 (second series), stronger effect = lower value): 0.875 (active) and 0.9 (active)
- normalized growth (S. cerevisiae deletion strains, locus YNL322C, strain KRE1, stronger effect = lower value): 0.832 (active)
- normalized growth (S. cerevisiae deletion strains, locus YNR049C, strain mso1, stronger effect = lower value): 0.854 (active) and 0.889 (active)
- normalized growth (S. cerevisiae deletion strains, locus YNR052C, strain pop2, stronger effect = lower value): 0.679 (active) and 0.959 (inactive)
- normalized growth (S. cerevisiae deletion strains, locus YOL006C, strain TOP1, stronger effect = lower value): 0.436 (active)
- normalized growth (S. cerevisiae deletion strains, locus YOL012C, strain htz1): 0.315 (inactive) and 0.44 (inactive)
- normalized growth (S. cerevisiae deletion strains, locus YOL147C, strain pex11, stronger effect = lower value): 0.872 (active) and 0.991 (inactive)
- normalized growth (S. cerevisiae deletion strains, locus YOR001W, strain rrp6, stronger effect = lower value): 0.764 (active) and 0.819 (active)
- normalized growth (S. cerevisiae deletion strains, locus YOR061W, strain CKA2, stronger effect = lower value): 0.653 (active) and 0.79 (active)
- normalized growth (S. cerevisiae deletion strains, locus YOR069W, strain VPS5, stronger effect = lower value): 0.799 (active) and 0.9 (active)
- normalized growth (S. cerevisiae deletion strains, locus YOR070C, strain gyp1, stronger effect = lower value): 0.893 (active) and 0.784 (active)
- normalized growth (S. cerevisiae deletion strains, locus YOR080W, strain dia2, stronger effect = lower value): 0.755 (active) and 0.812 (active)
- normalized growth (S. cerevisiae deletion strains, locus YOR083W, strain WHI5, stronger effect = lower value): 0.806 (active) and 0.808 (active)
- normalized growth (S. cerevisiae deletion strains, locus YOR106W, strain vam3, stronger effect = lower value): 0.537 (active) and 0.567 (active)
- normalized growth (S. cerevisiae deletion strains, locus YOR136W, strain idh2, stronger effect = lower value): 0.969 (inactive) and 0.986 (inactive)
- normalized growth (S. cerevisiae deletion strains, locus YOR144C, strain elg1, stronger effect = lower value): 0.859 (active) and 0.978 (inactive)
- normalized growth (S. cerevisiae deletion strains, locus YOR184W, strain ser1, stronger effect = lower value): 0.664 (active) and 0.912 (inactive)
- normalized growth (S. cerevisiae deletion strains, locus YOR231W, strain MKK1, stronger effect = lower value): 1.01 (inactive)
- normalized growth (S. cerevisiae deletion strains, locus YOR265W, strain rbl2, stronger effect = lower value): 0.808 (active) and 0.842 (active)
- normalized growth (S. cerevisiae deletion strains, locus YOR270C, strain vph1, stronger effect = lower value): 0.231 (active) and 0.311 (active)
- normalized growth (S. cerevisiae deletion strains, locus YOR290C, strain snf2, stronger effect = lower value): 0.525 (active) and 0.627 (active)
- normalized growth (S. cerevisiae deletion strains, locus YOR316C, strain cot1, stronger effect = lower value): 0.967 (inactive) and 1 (inactive)
- normalized growth (S. cerevisiae deletion strains, locus YPL051W, strain arl3, stronger effect = lower value): 0.51 (active) and 0.436 (active)
- normalized growth (S. cerevisiae deletion strains, locus YPL078C, strain atp4, stronger effect = lower value): 0.715 (active) and 0.778 (active)
- normalized growth (S. cerevisiae deletion strains, locus YPL106C, strain sse1, stronger effect = lower value): 0.798 (active) and 0.905 (inactive)
- normalized growth (S. cerevisiae deletion strains, locus YPL240C, strain hsp82, stronger effect = lower value): 0.846 (active) and 0.936 (inactive)
- normalized growth (S. cerevisiae deletion strains, locus YPL241C, strain CIN2, stronger effect = lower value): 0.912 (active) and 0.957 (inactive)
- normalized growth (S. cerevisiae deletion strains, locus YPL256C, strain CLN2, stronger effect = lower value): 0.973 (inactive)
- normalized growth (S. cerevisiae deletion strains, locus YPR119W, strain clb2, stronger effect = lower value): 0.983 (inactive) and 1.02 (inactive)
- normalized growth (S. cerevisiae deletion strains, locus YPR141C, strain kar3, stronger effect = lower value): 0.984 (inactive) and 0.991 (inactive)
- normalized growth (S. cerevisiae deletion strains, locus YPR163C, strain tif3, stronger effect = lower value): 0.932 (inactive) and 1.02 (inactive)
- normalized growth (S. cerevisiae deletion strains, locus YPR167C, strain met16, stronger effect = lower value): 0.842 (active) and 0.958 (inactive)
- normalized growth (S. cerevisiae deletion strains, strain wtn01, stronger effect = lower value): 0.86 (active) and 0.906 (inactive)
- normalized growth (S. cerevisiae strains, strain wild type, stronger effect = lower value): 0.809 (active)
